{
  "source": "the supplement of paper PMC10037445",
  "key": {"RAW-Dual [1]": {"test_system": "RAW-Dual", "experiment": "NF-kB SEAP reporter activity, fold change vs agonist alone; higher = enhanced NF-kB activity", "how_it_was_run": "(§1)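 RAW-Dual macrophages were seeded in DMEM at 50,000 cells/well in 384-well plates, given 50 nL of library stock by pin tool, and given a PRR agonist 1 h later. Plates were held at 37 °C, 5% CO2 for 20 hours, after which supernatant was read for IRF by QuantiLuc luminescence and for NF-κB by QuantiBlue absorbance at 620 nm. Reporter activity is expressed as fold change over wells that received agonist alone. A well was called cytotoxic when IncuCyte confluency fell below 70% of agonist controls in both mask sets.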"}, "RAW-Dual [2]": {"test_system": "RAW-Dual", "experiment": "NF-kB SEAP reporter activity, fold change vs agonist alone; cytotoxicity flag (confluency mask): not cytotoxic; higher = enhanced NF-kB activity", "how_it_was_run": "as §1"}, "[3]": {"conditions": "library stock concentration (final ~1000-fold dilution): 10 mM, cytotoxicity flag (confluency mask): not cytotoxic, agonist: Imiquimod (TLR7) […]"}, "[4]": {"conditions": "library stock concentration (final ~1000-fold dilution): 10 mM, cytotoxicity flag (confluency mask): not cytotoxic, agonist: MPLA (TLR4) […]"}, "[5]": {"conditions": "agonist: ODN 1826 (TLR9) 0.5 ug/mL"}, "[6]": {"conditions": "agonist: Pam2CSK4 (TLR2/6) 0.1 ug/mL"}, "[7]": {"conditions": "agonist: Pam3CSK4 (TLR2/1) 0.1 ug/mL"}, "[8]": {"conditions": "library stock concentration (final ~1000-fold dilution): 10 mM, cytotoxicity flag (confluency mask): cytotoxic (confluency <70% of control), agonist: Imiquimod (TLR7) […]"}, "[9]": {"conditions": "library stock concentration (final ~1000-fold dilution): 10 mM, cytotoxicity flag (confluency mask): cytotoxic (confluency <70% of control), agonist: MPLA (TLR4) […]"}},
  "note": "Over roughly 2,900 compounds, “NF-kB SEAP reporter activity, fold change vs agonist alone” has its median near 0.99; the highest 2% begin near 2.6. The sample as a whole holds a higher share of the highest values than the screen did.",
  "data": [
    {"smiles": "O=C(OC1OC2COC(=O)c3cc(O)c(O)c(O)c3-c3c(cc(O)c(O)c3O)C(=O)OC(C2O)C1O)c1cc(O)c(O)c(O)c1", "note": "(stereo not drawn)", "values": [
      {"measurement": "NF-kB SEAP reporter activity", "setting": "RAW-Dual [1]; [3]", "result": 0.783},
      {"measurement": "NF-kB SEAP reporter activity", "setting": "RAW-Dual [1]; [4]", "result": 1.08}
    ]},
    {"smiles": "O=C(OC1OC2COC(=O)c3cc(O)c(O)c(O)c3-c3c(cc(O)c(O)c3O)C(=O)OC(C2O)C1O)c1cc(O)c(O)c(O)c1", "note": "(stereo not drawn) (library stock concentration (final ~1000-fold dilution): 10 mM)", "values": [
      {"measurement": "NF-kB SEAP reporter activity", "setting": "RAW-Dual [2]; agonist: LPS (TLR4) 0.1 ug/mL", "result": 1.34},
      {"measurement": "NF-kB SEAP reporter activity", "setting": "RAW-Dual [2]; [5]", "result": 0.874},
      {"measurement": "NF-kB SEAP reporter activity", "setting": "RAW-Dual [2]; [6]", "result": 0.809},
      {"measurement": "NF-kB SEAP reporter activity", "setting": "RAW-Dual [2]; [7]", "result": 0.393}
    ]},
    {"smiles": "C=C1c2cccc(O)c2C(=O)C2=C(O)C3(O)C(=O)C(C(N)=O)=C(O)C(N(C)C)C3C(O)C12.Cl", "note": "(stereo not drawn) (library stock concentration (final ~1000-fold dilution): 10 mM water)", "values": [
      {"measurement": "NF-kB SEAP reporter activity", "setting": "RAW-Dual [2]; agonist: LPS (TLR4) 0.1 ug/mL", "result": 1.12},
      {"measurement": "NF-kB SEAP reporter activity", "setting": "RAW-Dual [2]; [5]", "result": 1.14},
      {"measurement": "NF-kB SEAP reporter activity", "setting": "RAW-Dual [2]; [6]", "result": 1.26},
      {"measurement": "NF-kB SEAP reporter activity", "setting": "RAW-Dual [2]; [7]", "result": 1.05}
    ]},
    {"smiles": "C=C1c2cccc(O)c2C(=O)C2=C(O)C3(O)C(=O)C(C(N)=O)=C(O)C(N(C)C)C3C(O)C12.Cl", "note": "(stereo not drawn)", "values": [
      {"measurement": "NF-kB SEAP reporter activity", "setting": "RAW-Dual [1]; library stock concentration (final ~1000-fold dilution): 10 mM water, cytotoxicity flag (confluency mask): not cytotoxic, agonist: Imiquimod (TLR7) […]", "result": 0.915},
      {"measurement": "NF-kB SEAP reporter activity", "setting": "RAW-Dual [1]; library stock concentration (final ~1000-fold dilution): 10 mM water, cytotoxicity flag (confluency mask): not cytotoxic, agonist: MPLA (TLR4) […]", "result": 1.08}
    ]},
    {"smiles": "Fc1ccc2c(/C=C/c3nnn[nH]3)c[nH]c2c1", "note": "(library stock concentration (final ~1000-fold dilution): 10 mM)", "values": [
      {"measurement": "NF-kB SEAP reporter activity", "setting": "RAW-Dual [2]; agonist: LPS (TLR4) 0.1 ug/mL", "result": 1.11},
      {"measurement": "NF-kB SEAP reporter activity", "setting": "RAW-Dual [2]; [5]", "result": 0.894},
      {"measurement": "NF-kB SEAP reporter activity", "setting": "RAW-Dual [2]; [6]", "result": 0.966},
      {"measurement": "NF-kB SEAP reporter activity", "setting": "RAW-Dual [2]; [7]", "result": 1.14}
    ]},
    {"smiles": "Fc1ccc2c(/C=C/c3nnn[nH]3)c[nH]c2c1", "values": [
      {"measurement": "NF-kB SEAP reporter activity", "setting": "RAW-Dual [1]; [3]", "result": 0.885},
      {"measurement": "NF-kB SEAP reporter activity", "setting": "RAW-Dual [1]; [4]", "result": 1.05}
    ]},
    {"smiles": "C/C1=C/CC[C@@]2(C)O[C@@H]2[C@H]2OC(=O)[C@H](CN(C)C)[C@@H]2CC1", "note": "(library stock concentration (final ~1000-fold dilution): 10 mM)", "values": [
      {"measurement": "NF-kB SEAP reporter activity", "setting": "RAW-Dual [2]; agonist: LPS (TLR4) 0.1 ug/mL", "result": 0.302},
      {"measurement": "NF-kB SEAP reporter activity", "setting": "RAW-Dual [2]; [5]", "result": 0.185},
      {"measurement": "NF-kB SEAP reporter activity", "setting": "RAW-Dual [2]; [6]", "result": 0.197},
      {"measurement": "NF-kB SEAP reporter activity", "setting": "RAW-Dual [2]; [7]", "result": 0.151}
    ]},
    {"smiles": "C/C1=C/CC[C@@]2(C)O[C@@H]2[C@H]2OC(=O)[C@H](CN(C)C)[C@@H]2CC1", "values": [
      {"measurement": "NF-kB SEAP reporter activity", "setting": "RAW-Dual [1]; [3]", "result": 0.137},
      {"measurement": "NF-kB SEAP reporter activity", "setting": "RAW-Dual [1]; [4]", "result": 0.246}
    ]},
    {"smiles": "O=C(N/N=C/c1ccc(O)c(O)c1)c1cc2ccccc2cc1O", "note": "(library stock concentration (final ~1000-fold dilution): 10 mM)", "values": [
      {"measurement": "NF-kB SEAP reporter activity", "setting": "RAW-Dual [2]; agonist: LPS (TLR4) 0.1 ug/mL", "result": 0.616},
      {"measurement": "NF-kB SEAP reporter activity", "setting": "RAW-Dual [2]; [5]", "result": 0.257},
      {"measurement": "NF-kB SEAP reporter activity", "setting": "RAW-Dual [2]; [6]", "result": 0.16},
      {"measurement": "NF-kB SEAP reporter activity", "setting": "RAW-Dual [2]; [7]", "result": 0.192}
    ]},
    {"smiles": "O=C(N/N=C/c1ccc(O)c(O)c1)c1cc2ccccc2cc1O", "values": [
      {"measurement": "NF-kB SEAP reporter activity", "setting": "RAW-Dual [1]; [3]", "result": 0.605},
      {"measurement": "NF-kB SEAP reporter activity", "setting": "RAW-Dual [1]; [4]", "result": 0.843}
    ]},
    {"smiles": "CCN(CC)CCNC(=O)c1ccc(N)cc1.Cl", "values": [
      {"measurement": "NF-kB SEAP reporter activity", "setting": "RAW-Dual [1]; [3]", "result": 0.94},
      {"measurement": "NF-kB SEAP reporter activity", "setting": "RAW-Dual [1]; [4]", "result": 1.05}
    ]},
    {"smiles": "O=C(CCCCCCNC(=O)c1cnc(N(c2ccccc2)c2ccccc2Cl)nc1)NO", "values": [
      {"measurement": "NF-kB SEAP reporter activity", "setting": "RAW-Dual [1]; [8]", "result": 1.51},
      {"measurement": "NF-kB SEAP reporter activity", "setting": "RAW-Dual [1]; [9]", "result": 2.19}
    ]},
    {"smiles": "CN(C)CCCNC(=O)c1ccc(-c2cc(O)c3ncccc3c2)cc1", "values": [
      {"measurement": "NF-kB SEAP reporter activity", "setting": "RAW-Dual [1]; [3]", "result": 1.08},
      {"measurement": "NF-kB SEAP reporter activity", "setting": "RAW-Dual [1]; [4]", "result": 1}
    ]},
    {"smiles": "CCOC(=O)NCCCC(=O)NCCc1ccccc1", "values": [
      {"measurement": "NF-kB SEAP reporter activity", "setting": "RAW-Dual [1]; [3]", "result": 0.961},
      {"measurement": "NF-kB SEAP reporter activity", "setting": "RAW-Dual [1]; [4]", "result": 0.985}
    ]},
    {"smiles": "CCN(CC)CCNC(=O)c1ccc(N)cc1.Cl", "note": "(library stock concentration (final ~1000-fold dilution): 10 mM)", "values": [
      {"measurement": "NF-kB SEAP reporter activity", "setting": "RAW-Dual [2]; agonist: LPS (TLR4) 0.1 ug/mL", "result": 0.999},
      {"measurement": "NF-kB SEAP reporter activity", "setting": "RAW-Dual [2]; [5]", "result": 1.02},
      {"measurement": "NF-kB SEAP reporter activity", "setting": "RAW-Dual [2]; [6]", "result": 0.923},
      {"measurement": "NF-kB SEAP reporter activity", "setting": "RAW-Dual [2]; [7]", "result": 1.04}
    ]},
    {"smiles": "O=C(CCCCCCNC(=O)c1cnc(N(c2ccccc2)c2ccccc2)nc1)NO", "values": [
      {"measurement": "NF-kB SEAP reporter activity", "setting": "RAW-Dual [1]; [8]", "result": 1.12},
      {"measurement": "NF-kB SEAP reporter activity", "setting": "RAW-Dual [1]; [9]", "result": 2.14}
    ]},
    {"smiles": "O=C(NO)c1cccc(C(=O)NCCc2ccccc2)c1", "note": "(library stock concentration (final ~1000-fold dilution): 10 mM)", "values": [
      {"measurement": "NF-kB SEAP reporter activity", "setting": "RAW-Dual [2]; agonist: LPS (TLR4) 0.1 ug/mL", "result": 0.989},
      {"measurement": "NF-kB SEAP reporter activity", "setting": "RAW-Dual [2]; [5]", "result": 1.12},
      {"measurement": "NF-kB SEAP reporter activity", "setting": "RAW-Dual [2]; [6]", "result": 0.864},
      {"measurement": "NF-kB SEAP reporter activity", "setting": "RAW-Dual [2]; [7]", "result": 0.709}
    ]}
  ]
}
